Measured values: PubChem BioAssay (NCI)
Several values for one entry are separate records, joined by “and”; a condition that tells them apart may be missing. Equal values may be shown once. Compounds without any hit were thinned out: in the full panel of roughly 79,000, 15% have a hit. Values without a mark were called inactive. Activity calls are given as the source filed them. No stated cut-off is given here; in the data, active means growth inhibition above about 70%; inactive means the rest.

What was measured:
[1] = NCI Yeast Anticancer Drug Screen. Data for the rad50 strain (AID 155);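 further: 0% = growth of vehicle-only cultures of the same strain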; conditions: S. cerevisiae rad50 strain growth inhibition, hits give high values; at 50.0 µM unless noted
Outline: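 DNA repair mutant yeast, compound exposure, growth read-out; inhibition is taken relative to vehicle.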

[2] = NCI Yeast Anticancer Drug Screen. Data for the mec2-1 strain (AID 157); conditions: S. cerevisiae mec2-1 strain, hits give high values; at 50.0 µM unless noted
Outline: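 Mutant yeast (mec2-1) grown with compound; growth inhibition relative to vehicle control reported.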

[3] = NCI Yeast Anticancer Drug Screen. Data for the sgs1 mgt1 strain (AID 161);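 further: 0% = growth of cultures given vehicle only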; conditions: S. cerevisiae sgs1 mgt1 strain, hits give high values; at 50.0 µM unless noted
Outline: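 Yeast cells carrying a defined DNA-repair defect were exposed to test compounds. Growth inhibition was measured relative to vehicle-treated controls.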

[4] = NCI Yeast Anticancer Drug Screen. Data for the cln2 rad14 strain (AID 165);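 further: 0% = growth equal to vehicle treated cultures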; conditions: S. cerevisiae cln2 rad14 strain, hits give high values; at 50.0 µM unless noted
Outline: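 Readout is yeast growth inhibition versus vehicle-treated controls, using a strain with cln2 and rad14 alterations exposed to compound.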

[5] = NCI Yeast Anticancer Drug Screen. Data for the bub3 strain (AID 167); conditions: S. cerevisiae bub3 mutant strain, hits give high values; at 50.0 µM unless noted
Outline: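 In this screen, a yeast mutant lacking normal mitotic checkpoint function is challenged with compound. Relative growth versus vehicle gives the inhibition value.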

[6] = NCI Yeast Anticancer Drug Screen. Data for the mlh1 rad18 strain (AID 175); conditions: S. cerevisiae mlh1 rad18 strain growth inhibition, hits give high values; at 50.0 µM unless noted
Outline: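 Genetically defined yeast (DNA repair-deficient) exposed to compounds; growth inhibition determined relative to vehicle.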

Structure (SMILES) | growth inhibition [1] | growth inhibition [2] | growth inhibition [3] | growth inhibition [4] | growth inhibition [5] | growth inhibition [6]
Cc1ccc(Cl)cc1NC(=O)Nc1ccccc1Cl | 11.5% | 12.2% | 6.05% | -12.2% | 8.85% | -11%
NC(=S)N/N=C/c1ccc(N)cn1 | -4.2% | 17% | -0.5% | 0.25% | 8.15% | -8.8%
CCOC(=O)C12CCCC1(O)N(NC(N)=O)C(C)=C2C(=O)OC (stereo unspecified) | 10.2% | -5.1% | 3.05% | -69.1% | -11.9% | 6.2%
ON=C1CCC(c2ccccc2)CC1 (stereo unspecified) | -21.3% | -24% | 13.8% | -24.2% | 2.85% | -9.6%
O=C(O)c1cscc1Cc1cccs1 | 0.05% | -13.7% | -43.6% | -30.6% | -76% | 13.7%
c1ccc2c(c1)nnn2C1CCCCO1 (stereo unspecified) | -4.8% | -13.2% | -19.5% | -5.1% | -22.4% | -72.8%
O=S(=O)(O)c1cc(O)c(S(=O)(=O)O)cc1O | -12.2% | 13.9% | 1.7% | -3.6% | 1.4% | -8.6%
CC1=CCC2C(C)(C)CCCC2(C)C1COC1OC(OCC2C(C)=CCC3C(C)(C)CCCC23C)C2C1=CCC1C(C)(C)CCCC21C (stereo unspecified) | 90% (active) | 89.2% (active) | 84.1% (active) | 89.6% (active) | 89.2% (active) | 88% (active)
CCOc1ccc(NC(N)=O)cc1 | -44.5% | -9.85% | -14.5% | -3.7% | -2.55% | 15.2%
Cc1cc(NC(=O)C(=O)Cc2nc3ccccc3s2)ccc1Cl | 25.9% | 12.7% | 21.9% | 43.9% | 10.9% | 19.1%
CN(CCOC(=O)Nc1ccccc1)N=O | 9.35% | -9.35% | 0.75% | -15.4% | 7.7% | -3%
O=C1/C(=C/c2ccc(Cl)cc2)CCC1CN1CCOCC1 (stereo unspecified) | 89.8% (active) | 92.2% (active) | 89.2% (active) | 92.3% (active) | 91.1% (active) | 92% (active)
CC1CCCC(CC(=O)O)(CC(=O)O)C1 (stereo unspecified) | -14.1% | -33.6% | -5.1% | -29.3% | -4.1% | -21.4%
O=C1COC(c2ccccc2O)=NN1Cc1ccccc1 | -14.6% | -0.3% | -5.3% | -4.75% | -8.6% | -1.1%
CC(CCC#CC(=O)O)OC1CCCCO1 (stereo unspecified) | -14.9% | -33% | -2.05% | 2.95% | -15.1% | -14.2%
O=S(=O)(/C(=C\c1ccccc1)c1ccccc1)c1ccccc1 | -4.8% | -12.4% | -12.8% | -17.7% | -4.5% | -6.65%
COc1cc(OC)cc(C(=O)CC(=O)c2cc(OC)cc(OC)c2)c1 | -49.6% | -38.3% | -69% | -7.9% | -33.4% | -26.1%
CC1=C2CC(C)(C)/C=C\C(=O)/C(C)=C\C3=C[C@H](C)C[C@]3(O2)C1=O | 60.8% | 71.2% (active) | 72.8% (active) | 40.4% | 64.4% | 79.8% (active)
Cc1cc2cccc(Cl)c2nc1C(=O)c1ccccc1 | -9.3% | -12.3% | -9.3% | 22.4% | -7.4% | -12.6%
O=S1(=O)C2C=CC1C(Br)C(Br)CC2 (stereo unspecified) | -9.4% | 13.9% | 26.8% | 12% | -0.15% | 20.4%
COC(NC(=O)Nc1ccccc1C)(C(F)(F)F)C(F)(F)F | -12.3% | -22.4% | -34.4% | 2.8% | -24.4% | -12.8%

Structure (SMILES) | growth inhibition [1] | growth inhibition [2] | growth inhibition [3] | growth inhibition [4] | growth inhibition [5] | growth inhibition [6]
COc1ccc2c(CSc3ncnc4nc[nH]c34)cc(=O)oc2c1 | 12.4% | 21.8% | 13.1% | -14.7% | 25.4% | 34.9%
CCCCCCC(C)OB(OC(C)CCCCCC)OC(C)CCCCCC (stereo unspecified) | -27.6% | -49% | -0.8% | 13.8% | -41.4% | -0.85%
O=C(O)CS(=O)c1ccc2c3c(cccc13)C(=O)c1ccccc1-2 (stereo unspecified) | 14.7% | -12.5% | -38.5% | -0.05% | -30.8% | 1.7%
[O-]c1nn(-c2ccccc2)n[n+]1-c1ccccc1 | -2.4% | -12.4% | -0.55% | -25% | -10.8% | -10%
CC(=O)NCC(=O)c1ccc([N+](=O)[O-])cc1 | 16.6% and -14.7% | -16.3% and -24.1% | 13% and -0.95% | -0.2% and 6.65% | -6.95% and -17.6% | 29.8% and -1.7%
CN1CC2=C(NC(=S)NC2c2ccc(Cl)cc2)/C(=C/c2ccc(Cl)cc2)C1 (stereo unspecified) | -7.95% | 4.45% | 7.45% | 14.4% | 29.2% | 4.15%
Clc1cc(NCc2ccco2)ncn1 | -21.8% | -6.3% | -19.5% | -3.9% | 0.85% | -11.2%
CS(=O)(=O)OC1Cc2ccccc2C1 | 12.6% | -0.3% | -2.35% | -6.1% | -5% | 9.9%
C=C1C(=O)OC2/C=C(\C)C(O)/C=C\C(C)(O)CC(OC(=O)/C(C)=C/C)C12 (stereo unspecified) | -18% | -37.6% | -3.15% | -2% | -34.8% | -26.8%
O=C(Nc1ccc(Cl)c(Cl)c1)N(CCO)Cc1ccccc1 | 88.7% (active) | 97% (active) | 97.2% (active) | 90% (active) | 95.5% (active) | 94.4% (active)
N#CCSc1ncnc2nc[nH]c12 | 4.25% | 1.65% | -5.95% | 5.6% | 4.8% | 0.15%
COC(=O)c1cc(-c2ccc(N)cc2)n2c(N)nnc2n1 | 15% | 23.4% | 25.8% | -1.55% | 2.45% | 18.6%
c1ccc2nc3c(cc2c1)NCC3 | -2.3% | 5.15% | -14.4% | -22.6% | -8.25% | -20.9%
COc1ccc(-c2sc(C)nc2O)cc1 | 7.75% | 2.35% | 0.3% | -20.8% | -15.5% | 7.2%
CN(C)c1ccc(-c2nc(-c3cc4c(ccc5ccccc54)oc3=O)cs2)cc1 | 22.1% | 15.6% | -7.55% | 6.4% | -19.8% | -36%
C[C@H]1CC[C@@H]2O[C@@]23C(=O)OC2OC(C)(C)[C@@H]([C@H]2O)[C@]13C | -18.6% | -4.85% | -26% | -0.35% | -5.2% | -10.9%
COC(=O)C1(C)CCCC2(C)c3cc(OC)ccc3C(=O)CC12 (stereo unspecified) | 24.4% | 12.7% | 28% | 5.95% | 19.6% | 21.7%
CC1=NC(=Cc2cc(Br)cc(Br)c2)C(=O)N1n1c(-c2ccccc2)nc2ccccc2c1=O | -13.2% | -15.8% | -1.65% | 0.95% | -24.7% | 2.7%
O=C1CN(CCc2ccccc2)CC(=O)N2C(c3ccccc3)CCCN12 (stereo unspecified) | 62.7% | 38.5% | 65.2% | 42.2% | 52% | 43.4%
CN(/C(=C/C(=O)c1ccccc1)C(=O)c1ccccc1)/C(=C/C(=O)c1ccccc1)C(=O)c1ccccc1 | -27.4% | 3.2% | -0.95% | -5.25% | -4.5% | 26.8%
